# Source: PubChem BioAssay AID624116 (National Center for Advancing Translational Sciences (NCATS), 2012)
# Records with an inconclusive call do not appear. A call without a number means that no potency is given here. Active and inactive are the calls of the source. Calls come from the whole dose curve; as a rule, active = well fitted activation curve with a large enough effect; inconclusive = small, poorly fitted or top-dose-only effect; inactive = no such curve, though single readings can be large or run the other way.
# Assay: qHTS Assay for Rab9 Promoter Activators: Hit Validation Using Renilla Luciferase Read-Out for Rab9
# How it was run: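 Luciferase reporter read-out: promoter activation measured by luminescence after 10 min with detection reagent at room temperature. Cells were Huh7 with a stable promoter-luciferase construct, treated 24 h at 37 deg C.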
# Potency is the fitted concentration of half-maximal effect.
row,Compound,Potency
1,Cc1c(C(O)CN2CCN(Cc3ccc4c(c3)OCO4)CC2)c2ccccc2n1C (configuration not stated),inactive
2,CC1=C(C(=O)OC2CCCC(C)C2)C(c2ccccc2)NC(=O)N1 (configuration not stated),inactive
3,S=C1NCN(CCc2ccccc2)CN1Cc1ccccc1,inactive
4,CCc1cc(C(=O)Nc2ccccc2)cs1,inactive
5,COC(=O)c1ccccc1NC(=O)c1ccc(-c2ccc(Br)cc2)o1,inactive
6,COc1ccccc1CNC(=O)COc1ccc(C)cc1,inactive
7,COC(=O)c1ccccc1NC(=O)c1cc(-c2cccs2)on1,inactive
8,Cc1ccc(C(=O)Nc2ccc(N3CCN(C)CC3)nc2)cc1,inactive
9,C=CCn1c(C)nnc1SCC(=O)Nc1nccs1,inactive
10,Cc1ccc(C(=O)c2cn[nH]c2-c2ccccc2O)cc1,inactive
11,Cc1ccc(C#N)c(SCC(=O)Nc2nccs2)n1,inactive
12,Cc1ccc(C)c(Nc2cc(C)nc3ncnn23)c1,inactive
13,CCCNC(=O)C1CCN(S(=O)(=O)c2ccc3[nH]c(=O)ccc3c2)CC1,inactive
14,O=C(C[N+]1(CC#Cc2ccccc2)CCCCC1)c1ccccc1,inactive
15,COc1ccc(-n2c(N)c(C(=O)NCc3ccco3)sc2=S)cc1,inactive
16,COc1ccccc1OCCCC(=O)NCc1ccco1,inactive
17,N#C/C(=N\Nc1ccc(Cl)cc1)C(=N)N1CCCCC1,inactive
18,COC(=O)c1sccc1NC(=S)OC,inactive
19,CCOC(=O)CSc1nc2cc3c(cc2cc1C#N)OCO3,inactive

row,Compound,Potency
1,Cc1ccc(S(=O)(=O)/N=C2\C=C(Nc3cccc(C(=O)O)c3)C(=O)c3ccccc32)cc1,inactive
2,Cc1ccc(NC(=O)c2ncc(Cl)c(Cl)c2Cl)cc1C,inactive
3,COc1cccc(NC(=O)CN2C(=O)CSc3ccc(S(=O)(=O)N4CCC(C)CC4)cc32)c1,inactive
4,CCC1CCCCN1CCCNC(=O)c1ccc2nc(N3CCCCC3)sc2c1 (configuration not stated),inactive
5,Cn1c(CCN2CCN(c3ccccc3)CC2)nc2cc(NC(=O)c3ccco3)ccc21,inactive
6,O=C(CSc1nnc(-c2csc3c2CCCC3)o1)Nc1ccccc1,inactive
7,N#CC/C(N)=N/NC(=O)CCCNc1ncc(C(F)(F)F)cc1Cl,inactive
8,COc1ccc(NC(=S)NNC(=O)c2cccs2)cc1,inactive
9,Cc1csc(NC(=O)CSc2nnc(-c3ccncc3)o2)n1,inactive
10,Cc1ccc(N=Cc2sc(O)c3ccccc23)c(C)c1,inactive
11,Cc1ccccc1NC(=O)Cc1nc(COC(=O)CC(C)c2ccccc2)cs1 (configuration not stated),inactive
12,CC(C)(C)C(=O)N/C(N)=N/c1nc2ccccc2o1,inactive
13,CCCCn1c(CCNC(=O)c2cccs2)nc2ccccc21,inactive
14,Cc1cccc(C)c1NC(=O)Nc1cccs1,inactive
15,CCCCc1cc(=O)oc2cc(OCC(=O)N3CCOCC3)ccc12,inactive
16,COCCNC(=O)CN1C(=O)NC(c2ccccc2)(c2ccccc2)C1=O,inactive
17,CC(=O)Nc1nnc(SCC(=O)NCCOc2ccccc2)s1,inactive
18,Cc1ccc(C2C3=C(CC(C)(C)CC3=O)N(CCN3CCOCC3)C3=C2C(=O)CC(C)(C)C3)cc1,20.7 µM (active)
